Laboratory results reported in PubChem BioAssay (NCI).
Values joined by “and” are separate entries in the source; they are usually repeats but may differ in a detail not shown here. Equal entries are not always repeated. The panel holds about 83,000 compounds, 20% with a hit somewhere; the sample as a whole holds those more often.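 Values shown are percent growth following 48 h exposure of cells in 96-well plates to a single concentration of compound; below 10 was considered active.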 Active and inactive are the calls of the source.

The molecules below were run on HL-60(TB) leukemia (assay: NCI-60 one-dose screen, 48 h (100 = growth as untreated, 0 = no growth, -100 = all killed)). Details: 10 µM unless noted.
`Oc1ccc(-c2cnc(-c3ccccc3)[nH]2)c(O)c1` was tested, and the growth was 101% (inactive).
`O=C(NC1C(O)OC(CO)C(O)C1O)NS(=O)(=O)c1ccc(Cl)cc1` (stereo not given) was tested, and the growth was 93.4% (inactive).
For `Nc1ncnc2c1c(-c1cccc(Cl)c1)nn2CC(=O)N1CCOCC1`, the growth was 101% (inactive).
`COc1ccc(-c2csc(NC(=O)N3CCN(c4cc5c(cc4F)c(=O)c(C(=O)O)cn5C4CC4)CC3)n2)cc1` was tested, and the growth was -11.6% (active).
For `CC1=C/C(=C(\c2ccc(N(C)C)cc2)c2ccc([N+](C)(C)C)cc2)C=CC1=[N+](C)C`, the growth was 98.6% (inactive).
For `N#CC1=C(Nc2ccccc2Cl)SC(c2ccccc2O)NC1=O` (stereo not given), the growth was 93.1% (inactive).
With `O=[N+]([O-])c1ccc2c(N=Nc3ccc4ccccc4c3O)c(O)cc(S(=O)(=O)O)c2c1` the growth was 108% (inactive).
With `CCCCCCCCCCCCCCCCCCOc1ccccc1CC(=O)OCCC[N+](C)(C)C` the growth was 9.1% (active).
In the case of `COc1ccc(/C=C\c2cc(OC)c(OC)c(OC)c2)c(NS(=O)(=O)c2ccc(C(C)(C)C)cc2)c1O`, the growth is reported as 6.05% (active).
With `CCNc1nnnn1CC` the growth was 111% (inactive).
With `C=C(C)[C@@H]1CC[C@]2(C(=O)N=C=S)CC[C@]3(C)[C@H](CC[C@@H]4[C@@]5(C)CCC(=O)C(C)(C)[C@@H]5CC[C@]43C)[C@@H]12` the growth was -2.27% (active).
In the case of `O=C1/C(=C/c2ccc(O)cc2O)N=C2SCCCN12`, the growth is reported as 100% (inactive).
For `C[C@@H]1[C@H]2[C@H](C=C3[C@@H]4CC[C@H]5Cc6nc7c(nc6C[C@]5(C)[C@H]4C[C@@H](O)[C@@]32C)C[C@@H]2CC[C@H]3C4=C[C@@H]5O[C@@]6(CC[C@](C)(CO)O6)[C@@H](C)[C@@]5(O)[C@@]4(C)[C@H](O)C[C@@H]3[C@@]2(C)C7)O[C@]12CCC(C)(C)O2`, the growth was 4.6% (active).
With `COc1ccc(-c2n[nH]nc2-c2cc(OC)c(OC)c(OC)c2)cc1` the growth was -8.64% (active).
In the case of `O=C(Cn1c(=O)sc2nc3ccccc3nc21)Nc1ncc(Cc2cccc(Cl)c2Cl)s1`, the growth is reported as 98.3% (inactive).
In the case of `CN(C)CCNc1nc2c3cc(Cl)ccc3nn2c2ccccc12`, the growth is reported as 56.1% (inactive).
For `COC(=O)c1cc(C(=O)OC)cc([N+](=O)[O-])c1`, the growth was 85.8% (inactive).
With `O=C(Nc1ccc2cc3ccc(NC(=O)NC4CCCCC4)cc3nc2c1)NC1CCCCC1` the growth was 99.3% (inactive).
`O=[N+]([O-])c1ccc2[nH]cc(-c3c4ccsc4cc4[nH]c5ccc([N+](=O)[O-])cc5c34)c2c1` was tested, and the growth was 8.08% (active).
For `COC(=O)/C=C/C(=O)NC(N)=O`, the growth was 97.4% (inactive).
`COc1cc2c(cc1-c1c(C)noc1C)ncc1nc(C3CCOCC3)n([C@H](C)COC(F)F)c12` was tested, and the growth was 27.5% (inactive).
In the case of `Cc1ccc(C(=O)Nc2ccccc2C(=O)N/N=C(\c2ccccc2)c2ccccn2)cc1`, the growth is reported as 2.36% (active).
`COc1ccc(-c2nn(Cc3ccccc3)c3c2-c2oncc2CC3)cc1OC` was tested, and the growth was 87.7% (inactive).
In the case of `CC(C)CCC[C@@H](C)[C@H]1CC[C@H]2[C@@H]3CC=C4C[C@@H](C(C(=O)O)C(=O)O)CC[C@]4(C)[C@H]3CC[C@]12C`, the growth is reported as -44.4% (active).
With `COc1ccc(/C(C)=C(\c2ccc(Cl)cc2)c2ccc(OCCN3CCCCC3)cc2)cc1F` the growth was -14% (active).
With `CCCCN(CCCC)c1ccc(C(=O)O)cc1` the growth was 104% (inactive).
`CCCCCCc1cc2cc(-c3csc(/C=C/c4ccccc4)n3)c(=O)oc2cc1O` was tested, and the growth was -46.8% (active).
With `COc1ccc(-c2cn[nH]c2-c2ccc(OC)c(O)c2)cc1` the growth was 46.1% (inactive).
With `CC(C)CNC(=O)c1ccccc1C(=O)NC1(C(=O)NCC(C)C)CCCC1` the growth was 92.9% (inactive) and 97.4% (inactive).
In the case of `Oc1c(Cl)cc(Cl)cc1/C=N/Nc1nnc(N/N=C/c2cc(Cl)cc(Cl)c2O)c2ccccc12`, the growth is reported as -24% (active).
In the case of `C=CCc1cc(OC)c(O)c(OC)c1`, the growth is reported as 109% (inactive).
For `Cc1c(O)ccc(SC#N)c1C`, the growth was 101% (inactive).
For `COC(=O)/C=C/c1cc(O)c2oc(-c3ccc(O)c(O)c3)c(C(=O)OC)c2c1`, the growth was 6.46% (active).
`Nc1nc(=S)c2ncn(C3OC(COC(=O)c4ccc(Cl)cc4)C(OC(=O)c4ccc(Cl)cc4)C3OC(=O)c3ccc(Cl)cc3)c2[nH]1` (stereo not given) was tested, and the growth was 93.7% (inactive).
With `COc1ccc(CNC(=O)[C@H](O)[C@@H](N)Cc2ccccc2)cc1` the growth was 102% (inactive).
In the case of `COc1ccc(CN2C(=O)/C(=C\c3cc(OC)c(OC)c(OC)c3)c3ccccc32)cc1`, the growth is reported as -16.2% (active).
For `COc1cc(-c2cc3ncccc3c3nc(N)c4cccnc4c23)cc(OC)c1OC`, the growth was 6.71% (active).
In the case of `O=C(C(=O)N1CCOCC1)c1cn(CCCn2cc(C(=O)C(=O)N3CCOCC3)c3ccccc32)c2ccccc12`, the growth is reported as 91.9% (inactive).
In the case of `CCn1c2ccccc2c2cc(NC(=O)Nc3ccc([N+](=O)[O-])cc3C)ccc21`, the growth is reported as 18.7% (inactive).
`O=C(O)C(O)c1ccccc1` (stereo not given) was tested, and the growth was 97.3% (inactive).
